{"source": "PubChem BioAssay AID504834", "about": "(National Center for Advancing Translational Sciences (NCATS), 2011)", "note": "Several values for one entry are separate records, joined by “and”; a condition that tells them apart may be missing. Identical values can stand only once. About 22,000 (6.9%) of roughly 320,000 compounds were called active. Roughly 27% stayed inconclusive and do not appear here. The sample holds actives, similar compounds and a random draw of the others, so the mix is not that of the screen. Calls follow the shape of the dose curve; as a rule, active = well fitted inhibition curve with a large enough effect; inconclusive = small, poorly fitted or top-dose-only effect, or another doubt; inactive = no such curve, though single readings can be large or run the other way. A structure can be active in one record and inactive in another. % is scaled to controls: 0 for no effect and ±100 for the full control effect; potency is read from the fitted curve at half-maximal effect.", "data": [{"experiment": "Primary qHTS for delayed death inhibitors of the malarial parasite plastid, 96 hour incubation", "details": "P. falciparum luciferase reporter growth; series mostly up to 28.7 µM; activity change, negative = inhibition: at the top concentration", "how_it_was_run": "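Parasite growth measured via integrated firefly luciferase reporter in P. falciparum. Infected erythrocytes at 2% hematocrit, 0.05% parasitemia final were treated 96 hours at 37 C under 5% CO2, and luminescence was read.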", "values": [{"smiles": "Cn1c(SCC(=O)NC2CCCCC2)nnc1-c1ccc(N)cc1", "activity change, negative = inhibition": "31.1% (inactive)"}, {"smiles": "O=S(=O)(NCCc1ccccn1)c1cc(Cl)cc(Cl)c1O", "activity change, negative = inhibition": "27.7% (inactive)"}, {"smiles": "COc1ccc(NC(=O)CSCc2ccc([N+](=O)[O-])cc2)cc1OC", "activity change, negative = inhibition": "0% (inactive)"}, {"smiles": "Nn1c(SCC(=O)Nc2nccs2)nnc1-c1ccco1", "activity change, negative = inhibition": "-3.03% (inactive)"}, {"smiles": "Cc1sc2nc(CSCC(=O)NC3CCCCC3)[nH]c(=O)c2c1C", "activity change, negative = inhibition": "-4.04% (inactive)"}, {"smiles": "COc1ccccc1N=C1SC(C)CN1C(=O)C1CCC1", "note": "(centres undefined)", "Potency": "10.4 µM (active)"}, {"smiles": "O=C(NC1CC1)C(Cc1ccccc1)NS(=O)(=O)c1ccccc1F", "note": "(centres undefined)", "activity change, negative = inhibition": "11.3% (inactive)"}, {"smiles": "Cc1ccc(S(=O)(=O)N(C)CC(=O)NCC(c2ccc(F)cc2)N2CCOCC2)cc1", "note": "(centres undefined)", "Potency": "10.4 µM (active)"}, {"smiles": "Cc1ccc(OCC(=O)NCCCNC(=O)c2cccnc2)cc1C", "activity change, negative = inhibition": "12.4% (inactive)"}, {"smiles": "COc1ccc(S(=O)(=O)N2CCOC2CNC(=O)C(=O)NCc2ccncc2)cc1OC", "note": "(centres undefined)", "activity change, negative = inhibition": "0.814% (inactive)"}, {"smiles": "NC1=NC(=O)S/C1=C\\c1ccc(O)cc1", "activity change, negative = inhibition": "-5.18% (inactive)"}, {"smiles": "CCN(CC(=O)N1CCCC1)S(=O)(=O)c1ccc(F)cc1", "activity change, negative = inhibition": "-18.8% (inactive)"}, {"smiles": "CN(CC1CCCO1)S(=O)(=O)c1ccc(C(=O)Nc2ccc(F)cc2)cc1", "note": "(centres undefined)", "activity change, negative = inhibition": "-8.74% (inactive)"}, {"smiles": "Cc1ccc(C)c(NC(=O)C(OC(=O)c2ccc(C)s2)c2ccccc2)c1", "note": "(centres undefined)", "Potency": "2.94 µM (active)"}, {"smiles": "COc1ccc(NS(=O)(=O)c2ccc(N3CCOCC3)c(NC(=O)c3ccccc3Br)c2)cc1", "Potency": "9.28 µM (active)"}, {"smiles": "CCCCCC(O)(CCN1CCCCC1)c1ccccc1", "note": "(centres undefined)", "activity change, negative = inhibition": "7.41% (inactive)"}, {"smiles": "O=C(NCC(=O)N1CCCC(C(F)(F)F)C1)c1ccccc1F", "note": "(centres undefined)", "activity change, negative = inhibition": "76.3% (inactive)"}, {"smiles": "O=C(COc1ccccc1)Nc1ccc(N2CCN(C(=O)c3cccs3)CC2)cc1", "activity change, negative = inhibition": "9.01% (inactive)"}, {"smiles": "C=CCOc1ccccc1NC(=O)CN1C(=O)CNC1=O", "activity change, negative = inhibition": "15.9% (inactive)"}, {"smiles": "CO[C@H]1[C@@H]2C=CO[C@@H](O[C@H]3O[C@@H](CO)[C@H](O)[C@@H](O)[C@@H]3O)[C@@H]2[C@@]2(CO)O[C@@H]12", "activity change, negative = inhibition": "36.1% (inactive)"}, {"smiles": "Cc1ccc(C)c(S(=O)(=O)N2CCN(C(=O)Nc3ccccc3)CC2)c1", "activity change, negative = inhibition": "37.2% (inactive)"}, {"smiles": "Cc1ccc(NC(=O)c2nc[nH]c2C(=O)N[C@@H](CCCCNC(=O)OC(C)(C)C)C(=O)OC(C)(C)C)cc1", "Potency": "11.7 µM (active)"}, {"smiles": "CCCCn1c(N)c(N(CC(C)C)C(=O)c2ccc(-n3c(C)ccc3C)cc2)c(=O)[nH]c1=O", "activity change, negative = inhibition": "-32.2% (inactive)"}, {"smiles": "COc1ccc(CNC(=O)C(C)NCc2ccccc2Cl)cc1", "note": "(centres undefined)", "activity change, negative = inhibition": "3.38% (inactive)"}, {"smiles": "COc1ccc(C(=O)N[C@H](C(=O)NCc2ccccc2)C(C)C)cc1", "activity change, negative = inhibition": "13.7% (inactive)"}, {"smiles": "COc1ccc(C(CNCC(=O)Nc2ccccc2F)N(C)C)cc1", "note": "(centres undefined)", "activity change, negative = inhibition": "24.6% (inactive)"}, {"smiles": "Cc1cc2nc3n(c2cc1C)CC1CC(C(=O)NCCC(C)C)N(C)C31", "note": "(centres undefined)", "activity change, negative = inhibition": "-1.98% (inactive)"}, {"smiles": "Cn1cncc1COC(=O)c1ccc(Cl)cc1", "activity change, negative = inhibition": "14% (inactive)"}, {"smiles": "O=C(NNC(=O)C1CCCC1)c1ccc(F)cc1", "activity change, negative = inhibition": "9.74% (inactive)"}, {"smiles": "COc1nnc(-c2ccc(C)c(S(=O)(=O)N(C)C)c2)c2ccccc12", "activity change, negative = inhibition": "0% (inactive)"}, {"smiles": "COc1cccc2cc(C(=O)N3CCN(C(=O)c4ccccc4)CC3)c(=O)oc12", "activity change, negative = inhibition": "6.51% (inactive)"}, {"smiles": "Cc1cnc(C(=O)OCc2c(C)cc(C(C)(C)C)cc2C)cn1", "activity change, negative = inhibition": "1.17% (inactive)"}, {"smiles": "O=C(c1cc(-c2ccncc2)nc2ccccc12)N1CCC2(CC1)OCCO2", "Potency": "4.15 µM (active)"}, {"smiles": "Cc1ccc(S(=O)(=O)N2CC(O)C[C@H]2C(=O)OCC(=O)Nc2ccc(N3CCOCC3)cc2)cc1C", "note": "(some centres undefined)", "activity change, negative = inhibition": "-24.5% (inactive)"}, {"smiles": "C=CCNc1scc(-c2ccccc2)[n+]1CC=C", "activity change, negative = inhibition": "4.04% (inactive)"}, {"smiles": "CCN1C(=NCc2ccc(OC)cc2)N[C@@H](CCc2ccccc2)[C@H](C(=O)NCc2ccc(OC)cc2)[C@H]1C", "Potency": "inactive and 5.22 µM (active)"}, {"smiles": "Cc1c(NC(=O)c2cc(-c3ccc(Br)cc3)on2)c(=O)n(-c2ccccc2)n1C", "activity change, negative = inhibition": "23.4% (inactive)"}, {"smiles": "FC(F)(F)c1ccnc(Oc2ccc(C3=NCCS3)cc2)c1", "activity change, negative = inhibition": "335% (inactive)"}, {"smiles": "O=C(CN(c1cccc(Cl)c1)S(=O)(=O)c1ccccc1)NN=C1CCCC1", "activity change, negative = inhibition": "-104% (inactive)"}, {"smiles": "CC(NC(=O)CSc1nc2c(cc1C#N)CN(C)CC2)c1ccccc1", "note": "(centres undefined)", "activity change, negative = inhibition": "58.3% (inactive)"}, {"smiles": "CCC(C)NC(=O)CSC1=Nc2ccccc2C2=NC(CCC(=O)NCc3ccco3)C(=O)N12", "note": "(centres undefined)", "activity change, negative = inhibition": "12% (inactive)"}, {"smiles": "O=C(O/N=C(/c1ccccc1)c1ccncc1)c1ccccc1[N+](=O)[O-]", "activity change, negative = inhibition": "8.43% (inactive)"}, {"smiles": "COc1ccccc1-n1c(-c2cc(-c3ccco3)[nH]n2)n[nH]c1=S", "activity change, negative = inhibition": "1.29% (inactive)"}, {"smiles": "Cn1c(=O)c2sccc2n(Cc2ccc(Br)cc2)c1=O", "activity change, negative = inhibition": "161% (inactive)"}, {"smiles": "CCc1nc(Nc2ccc(NC(C)=O)cc2)c2oc3ccccc3c2n1", "activity change, negative = inhibition": "-16.9% (inactive)"}, {"smiles": "CN(C)S(=O)(=O)c1ccc(Cl)c(NC(=O)COC(=O)CC(NC(N)=O)c2ccc(Cl)cc2)c1", "note": "(centres undefined)", "activity change, negative = inhibition": "5.17% (inactive)"}, {"smiles": "Cc1ccn2c(c1)nc(=O)c1cc(S(=O)(=O)N3CCC(C)CC3)ccc12", "activity change, negative = inhibition": "-23.3% (inactive)"}, {"smiles": "CCOc1ccc2nc(Cl)c(C3CC(c4ccccc4)=NN3C(=O)c3cccs3)cc2c1", "note": "(centres undefined)", "Potency": "8.28 µM (active)"}, {"smiles": "COc1ccc(CCC(C)N2CCc3ccccc3C2)cc1", "note": "(centres undefined)", "activity change, negative = inhibition": "1.99% (inactive)"}]}]}
